The values that follow come from PubChem BioAssay (NCI).

About 79,000 compounds went through this panel and 15% of them were active in at least one assay; those are over-represented in the sample as a whole. A number with no mark means an inactive call. Calls of active or inactive are those of the source. Cut-off read from the data, not from the text of the source: active = growth inhibition above about 70%; inactive = the rest.

Test [1] is described as follows: NCI Yeast Anticancer Drug Screen. Data for the rad50 strain (AID 155).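 Note: 0% = growth of vehicle-only cultures of the same strain.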 The following applies: S. cerevisiae rad50 strain growth inhibition; at 50.0 µM; active compounds read high. The method in brief: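 Inhibition values express reduced yeast growth in compound-treated cultures relative to vehicle-treated controls.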
Test [2] in a line: NCI Yeast Anticancer Drug Screen. Data for the mec2-1 strain (AID 157). The following applies: S. cerevisiae mec2-1 strain, at 50.0 µM, active compounds read high. The method in brief:
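Cells of the genetically defined mec2-1 yeast strain are incubated with test compound. Inhibition of growth is calculated against vehicle-treated controls.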

A short description of test [3]: NCI Yeast Anticancer Drug Screen. Data for the sgs1 mgt1 strain (AID 161).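 Note: 0% = growth of cultures given vehicle only.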 As to conditions: S. cerevisiae sgs1 mgt1 strain, at 50.0 µM, active compounds read high. A digest of the protocol: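 Test agents were incubated with a DNA-repair-mutant yeast strain. Growth was then read and compared against vehicle-treated controls.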
Test [4] in a line: NCI Yeast Anticancer Drug Screen. Data for the cln2 rad14 strain (AID 165).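 Note: 0% = growth equal to vehicle treated cultures.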 As to conditions: S. cerevisiae cln2 rad14 strain, at 50.0 µM, active compounds read high. The method in brief:
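The screen exposed genetically defined yeast (cln2 rad14) to test compounds and scored growth inhibition relative to vehicle-treated controls.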

The nature of test [5]: NCI Yeast Anticancer Drug Screen. Data for the bub3 strain (AID 167). The following applies: S. cerevisiae bub3 mutant strain, at 50.0 µM, active compounds read high. A digest of the protocol:
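Steps: expose the mutant yeast strain to compound; grow alongside vehicle-treated cultures; measure growth; express inhibition against the vehicle cultures.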

The nature of test [6]: NCI Yeast Anticancer Drug Screen. Data for the mlh1 rad18 strain (AID 175). As to conditions: S. cerevisiae mlh1 rad18 strain growth inhibition; at 50.0 µM; active compounds read high. A digest of the protocol:
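Compound-treated yeast growth, normalised to vehicle controls. Strain bears defined DNA repair mutations.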

`CC(=O)c1ccccc1N=Nc1ccc(N(CCCl)CCCl)cc1C`: the growth inhibition is 13.5% in test [1]; 19.7% in test [2]; 12.9% in test [3]; 0.95% in test [4]; 20.5% in test [5]; 31.4% in test [6].
Turning to `[N-]=[N+]=C1C(=O)NN=C1c1ccccc1`, the growth inhibition in test [1] was -9.6%; in test [2] it was -21.9%; in test [3], -25.4%; in test [4] it was 0.5%; in test [5], -17.2%; in test [6], 12.8%.
Take `FC(F)(F)[S-].FC(F)(F)[S-].[C-]#[O+].[C-]#[O+].[C-]#[O+].[C-]#[O+].[C-]#[O+].[C-]#[O+].[C-]#[O+].[C-]#[O+].[Mn].[Mn]`: the growth inhibition is 99.3% (active) in test [1]; 99.6% (active) in test [2]; 99.7% (active) in test [3]; 99% (active) in test [4]; 99% (active) in test [5]; 99.3% (active) in test [6].
Consider `CCCCOP(=O)(OCCCC)SCl`, for which the growth inhibition was -9.4% in test [1]; 1.7% in test [2]; 3.2% in test [3]; 13.9% in test [4]; -11.1% in test [5]; 6% in test [6].
Consider `OC[C@@H](O)[C@@H](O)CO`, for which the growth inhibition in test [1] is 3.2%; in test [2] it was -0.25%; in test [3], -12.1%; in test [4], 15.2%; in test [5], -5.55%; in test [6], 10.1%.
On to `NC(N)=NN(N=O)C1CCCCC1`, for which the growth inhibition is 4.35% in test [1]; 5.05% in test [2]; -7.85% in test [3]; -34.8% in test [4]; -10.5% in test [5]; 5.8% in test [6].
Consider `NC(N)=N/N=C1\C(=O)N(c2cccc([N+](=O)[O-])c2)C(=O)C1C(=O)Nc1cccc([N+](=O)[O-])c1` (centres undefined), for which the growth inhibition is -17.9% in test [1]; -22.4% in test [2]; -17.1% in test [3]; -29.6% in test [4]; 1.4% in test [5]; -14.5% in test [6].
As to `c1cc[c]([Pb]([S]c2ccccn2)([c]2ccccc2)[c]2ccccc2)cc1`, the growth inhibition is 99.2% (active) in test [1]; 99.1% (active) in test [2]; 99.5% (active) in test [3]; 99% (active) in test [4]; 99% (active) in test [5]; 99.2% (active) in test [6].
In the case of `CP(=S)(c1ccccc1)P(C)(=S)c1ccccc1` (centres undefined), the growth inhibition in test [1] is -15.4%; in test [2] it was -19.4%; in test [3], -17.9%; in test [4] it was 5.05%; in test [5] it was -21.2%; in test [6], -31%.
Turning to `CCOP(=O)(O)SP(=O)(O)OCC.[Zn+2]`, the growth inhibition is -13.9% in test [1]; -11.8% in test [2]; -7% in test [3]; 2.9% in test [4]; -5.45% in test [5]; -0.35% in test [6].
Regarding `COc1cc(C)c(C(CC(=O)O)CC(=O)N(CCCl)CCCl)cc1C(C)C` (centres undefined), the growth inhibition in test [1] was 60.4%; in test [2], 4.3%; in test [3], 20.1%; in test [4] it was 28.2%; in test [5] it was 4.5%; in test [6], 57.6%.
On to `Oc1c(Cl)cccc1Cl`, for which the growth inhibition in test [1] was -22.4%; in test [2], -51.9%; in test [3] it was -63%; in test [4], -1.6%; in test [5], -55.1%; in test [6] it was 3.4%.
Consider `CC(C)(C)OP(O)(=S)OC(C)(C)C`, for which the growth inhibition was 14.5% in test [1]; 13.2% in test [2]; 15.8% in test [3]; 15.2% in test [4]; 16.1% in test [5]; 9.55% in test [6].
For the compound `COc1cc2c(c(OC)c1OC)CC1c3c(cc4c(c3-2)OCO4)CCN1C` (centres undefined), the growth inhibition is -5.85% in test [1]; -31.5% in test [2]; -18.1% in test [3]; 13.7% in test [4]; 2.1% in test [5]; -17.3% in test [6].
Regarding `O=NN(c1ccccc1)c1ccccc1`, the growth inhibition in test [1] is 12.2%; in test [2], 9.8%; in test [3] it was -8.6%; in test [4], -22.3%; in test [5], -10.1%; in test [6], 34.5%.
For the compound `C[C@]12CCC(=O)C=C1CC[C@@H]1[C@@H]2CC[C@]2(C)C(=O)[C@H](n3ccnc3)C[C@@H]12`, the growth inhibition was -1.35% in test [1]; 2.45% in test [2]; 0.9% in test [3]; 3.2% in test [4]; -1.2% in test [5]; 5.65% in test [6].
With `CCCC[S][Sn]([CH2]CCC)([CH2]CCC)[S]CCCC`, the growth inhibition in test [1] was 95.8% (active); in test [2], 92.3% (active); in test [3], 94.7% (active); in test [4] it was 89.2% (active); in test [5], 93.2% (active); in test [6], 95.5% (active).
Consider `CCCCNC(=O)C(Cl)Cl`, for which the growth inhibition was 20.2% in test [1]; 5.4% in test [2]; 8.65% in test [3]; 2.4% in test [4]; -14.8% in test [5]; 13.9% in test [6].
Consider `O=c1[nH]cc([N+](=O)[O-])cc1[N+](=O)[O-]`, for which the growth inhibition in test [1] is 1.5%; in test [2], -16.6%; in test [3], -2.25%; in test [4] it was 22.7%; in test [5], -15.6%; in test [6], 0.5%.
Turning to `O=C(NC1CC1)C(Cl)Cl`, the growth inhibition was -0.15% in test [1]; -25.1% in test [2]; 5.85% in test [3]; 11% in test [4]; -16.4% in test [5]; -1.15% in test [6].
Turning to `CCC(CN)c1ccccc1` (centres undefined), the growth inhibition was 13.6% in test [1]; -0.85% in test [2]; 2.75% in test [3]; 0.65% in test [4]; -14.4% in test [5]; -9.4% in test [6].
On to `CCCCOP(=O)(O)OCCCC.[V]`, for which the growth inhibition in test [1] is -0.55%; in test [2], -1.55%; in test [3], -1.55%; in test [4], -17.1%; in test [5], -10.9%; in test [6], 0.65%.
With `C1C2CC3C1C1CN3C21` (centres undefined), the growth inhibition in test [1] was 16.9%; in test [2], 2.65%; in test [3], 5.45%; in test [4], -28%; in test [5], -8.8%; in test [6], 12.2%.
For the compound `CO[C@@]12[C@H](COC(N)=O)C3=C(C(=O)C(C)=C(NCCO)C3=O)N1C[C@@H]1N[C@@H]12`, the growth inhibition in test [1] was 3.75%; in test [2] it was -27.1%; in test [3] it was 21.1%; in test [4], -0.4%; in test [5] it was 7.35%; in test [6] it was -7.45%.
For `OC(c1ccccc1)C(c1ccccc1)N1CCOCC1` (centres undefined), the growth inhibition in test [1] is -8.45%; in test [2], 4.1%; in test [3], -1.3%; in test [4], 1.65%; in test [5] it was 7.9%; in test [6] it was 9.75%.
Turning to `COc1ccc2c(c1O)C13C=C(OS(=O)(=O)c4ccc(C)cc4)C=CC1C(C2)N(C)CC3` (centres undefined), the growth inhibition in test [1] is 40.3%; in test [2], -4.2%; in test [3], 34.9%; in test [4], 13.9%; in test [5], -1.85%; in test [6], 3.55%.
Regarding `CN(C)C1OCC(C)(C)CO1`, the growth inhibition is -13.9% in test [1]; -34.7% in test [2]; -5.55% in test [3]; 12.3% in test [4]; -18% in test [5]; -7.1% in test [6].
Regarding `CN(C)C(=O)N(CCCl)N=O`, the growth inhibition was 5.1% in test [1]; -4.2% in test [2]; 1.45% in test [3]; 2.55% in test [4]; 13.1% in test [5]; 20.8% in test [6].
Regarding `C1=C[N-]c2c3c(ccc2=C1)=CC=C[N-]3.C1=C[N-]c2c3c(ccc2=C1)=CC=C[N-]3.C1=C[N-]c2c3c(ccc2=C1)=CC=C[N-]3.[Co+3].[O-][Cl+3]([O-])([O-])O`, the growth inhibition in test [1] was -8.95%; in test [2] it was -16.4%; in test [3], -22.8%; in test [4], -26.1%; in test [5], -1.15%; in test [6], 8.2%.
As for `O=S=NN(CC(Cl)c1ccccc1)CC(Cl)c1ccccc1` (centres undefined), the growth inhibition is 10.1% in test [1]; -8.5% in test [2]; 19.9% in test [3]; -47.5% in test [4]; 22.9% in test [5]; 7.7% in test [6].
For `N#CC(C#N)=Cc1ccccc1O`, the growth inhibition in test [1] is -8.35%; in test [2] it was -2.35%; in test [3], -1.95%; in test [4], -5.95%; in test [5], -19.8%; in test [6], -9.7%.
With `c1ccc2c(C3N4CCCN3CC4)c[nH]c2c1` (centres undefined), the growth inhibition is -0.2% in test [1]; -15.7% in test [2]; 8.7% in test [3]; 9.3% in test [4]; -4.2% in test [5]; 6.05% in test [6].
Turning to `COC(=S)NP(=O)(NC(=S)OC)NC(=S)OC`, the growth inhibition is 11.7% in test [1]; -3.4% in test [2]; 9.65% in test [3]; -35% in test [4]; -1.95% in test [5]; 8.25% in test [6].
With `O=[N+]([O-])c1cccc(P(=O)(O)O)c1`, the growth inhibition in test [1] was -7.3%; in test [2] it was 53.5%; in test [3], 3.35%; in test [4], 5.25%; in test [5], -4.5%; in test [6] it was 0.85%.
For the compound `O=NN1CCN(N=O)CC1`, the growth inhibition in test [1] was 4.9%; in test [2], -0.6%; in test [3] it was 6.3%; in test [4], 8.95%; in test [5], -0.6%; in test [6], 28.1%.
As for `C[C@]12CC[C@H]3[C@@H](CC[C@]4(O)C[C@@H](O)CC[C@]34CO)[C@@]1(O)CC[C@@H]2C1=CC(=O)OC1`, the growth inhibition in test [1] is -6.1%; in test [2] it was -23.1%; in test [3], -17.6%; in test [4] it was 0.45%; in test [5] it was 1.35%; in test [6] it was -16.9%.
Regarding `CN(C)c1ccc(/C=C/C=C\C2=CC(=C\C=C/C=C3C=CC(=[N+](C)C)C=C3)/Sc3ccccc32)cc1`, the growth inhibition in test [1] was -36.4%; in test [2] it was -45.9%; in test [3], -63.7%; in test [4], -29.6%; in test [5], -27.4%; in test [6] it was -55.3%.
In the case of `CCC1NCCc2cc(OC)c(O)cc21` (centres undefined), the growth inhibition in test [1] was -5.9%; in test [2], 0.35%; in test [3] it was -6.25%; in test [4], 1.4%; in test [5], 1.85%; in test [6] it was -11.4%.
With `CC(=O)OCC1OC([Se-])C(OC(C)=O)C(OC(C)=O)C1OC(C)=O.N#CCC[PH+](CCC#N)CCC#N.[Au+]` (centres undefined), the growth inhibition was 7.35% in test [1]; 6.75% in test [2]; -4.55% in test [3]; -15.8% in test [4]; 1.75% in test [5]; 10.1% in test [6].
